Several values for one entry are separate records, joined by “and”; a condition that tells them apart may be missing. Identical values can stand only once. The whole screen tested about 350,000 compounds, of which about 31,000 (8.9%) were called active. Inconclusive results (about 15%) are left out. The sample as a whole holds a higher share of actives than the screen did. Unmarked numbers belong to inactive results. Calls follow the shape of the dose curve; as a rule, active = well fitted inhibition curve with a large enough effect; inconclusive = small, poorly fitted or top-dose-only effect; inactive = no such curve, though single readings can be large or run the other way.
% is scaled to controls: 0 for no effect and ±100 for the full control effect; potency is read from the fitted curve at half-maximal effect.

Histone-lysine N-methyltransferase EHMT2 (Homo sapiens), sequence (Q96KQ7 913-1193 limits assumed): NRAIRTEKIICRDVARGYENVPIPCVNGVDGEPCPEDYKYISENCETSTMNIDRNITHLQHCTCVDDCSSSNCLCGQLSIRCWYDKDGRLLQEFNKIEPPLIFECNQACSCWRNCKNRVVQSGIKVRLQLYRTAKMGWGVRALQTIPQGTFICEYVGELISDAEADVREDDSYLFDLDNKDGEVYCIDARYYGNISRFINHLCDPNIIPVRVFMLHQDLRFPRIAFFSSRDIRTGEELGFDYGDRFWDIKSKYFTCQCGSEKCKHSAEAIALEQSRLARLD

In the assay the target is Histone-lysine N-methyltransferase EHMT2 (Homo sapiens) (UniProt Q96KQ7). Nature of the assay: qHTS Assay for Inhibitors of Histone Lysine Methyltransferase G9a. Also: nearly all actives have a fitted effect of over 75% in size. The note with it: G9a H3K9 monomethylation, AlphaScreen, 2 h; series mostly up to 102 µM; activity, negative = inhibition: at the top concentration. The source says:
Methylated lysines, on the N-terminal tails of histone proteins serve as epigenetic markers to recruit factors that can then modify local chromatin structure to lead to functional consequences. G9a and other members of the SUV39 family of the SET domain-containing superfamily of histone lysine methyltransferases (HMT) have been identified to specifically methylate Lys9 of histone H3 (H3K9). G9a catalyzes the mono- and di-methylation of H3K9 in mammalian euchromatic regions, where the resulting H3K9me2 is indicative of transcriptional repression. […] The inhibition of G9a will result in transcriptional activation and work synergistically with DNA methyltransferase and histone deacetylase inhibitors, to kill cancer cells. This qHTS assay for identification of G9a inhibitors is a chemiluminescence based AlphaScreen (PerkinElmer). Methylation of biotinylated-histone peptide is measured through specific antibody-based detection, in conjunction with streptavidin-coated donor and anti-IgG antibody-coated acceptor beads. The method is particularly well suited for detection of inhibitors acting by the desired histone peptide competitive mechanism and is applicable to testing other HMTs. Although AlphaScreen has significant advantages with its utility in a variety of epigenetic target assays, the primary screening data provided in this deposition should be used with caution due to the prevalence of screening artifacts. An AlphaScreen counterscreen is highly recommended to be run against any putative actives to eliminate non specific artifacts. Alternatively, one can use other AlphaScreen assays in PubChem to filter out promiscuous hits. Quinn et al. A chemiluminescence-based method for identification of histone lysine methyltransferase inhibitors. Mol Biosyst 6(5): 782-8. 2010. PMID: 20567762 [2] Baell,Holloway. New substructure filters for removal of pan assay interference compounds (PAINS) from screening libraries and for their exclusion in bioassays. J Med Chem. 53(7):2719-40. 2010. PMID: 20131845 NIH Molecular Libraries Probe Production Network [MLPCN] NIH Chemical Genomics Center [NCGC] Structural Genomics Consortium (SGC) NIH Grant: 5U54 MH084681-02
To each well of a 1,536w plate, 2ul of HMT enzyme (final 20nM) were added, using a nanoliter dispenser. The G9a- and GLP-inhibitor BIX-01294 (CID: 25150857) are used as an intraplate control, with a 16-point titration in duplicate. A Kalypsys pin-tool transferred 23nl of library compound solution in DMSO to each well. Following a 15 min incubation of enzyme with compounds at room temperature, 1ul mixture of b-H3K9 peptide substrate (final 500nM) and SAM cofactor (final 20uM) were added. Reactions were allowed to proceed at room temperature for 2 hours. Methylated b-H3K9 peptide product was detected with 0.5 ug/mL rabbit polyclonal anti-monomethyl histone H3K9 antibody (Abcam Inc., Cambridge, MA) and 20 ug/mL each streptavidin-coated donor and anti-rabbit IgG acceptor AlphaScreen beads. Antibody and beads were added in a 1ul dispense, for a final volume of 4ul, and plates were incubated, protected from the light, for 10 min at room temperature. Microplates were then read on an EnVision multilabel plate reader using the 1,536 plate HTS AlphaScreen aperture (excitation time 80 ms, measurement time 240 ms).
In general terms: qHTS replaces the single test concentration by a dilution series.
Take `Cc1noc(C)c1CSc1nc2cc(S(=O)(=O)N3CCOCC3)ccc2o1`: the Potency was 3.16 µM (active). With `CCOC(=O)C1(Cc2ccc(Cl)cc2)CCN(C(C)CCn2cccn2)CC1` (configuration not stated), the “activity, negative = inhibition” value is -32.7%. Regarding `Cc1ccnc(-n2c(C)cc(/C=C3\C(=O)NC(=S)N(C)C3=O)c2C)c1`, the Potency is 6.31 µM (active). Take `CCOC(=O)C(NS(=O)(=O)c1ccc(C)cc1)(C(F)(F)F)P(=O)(OCC(C)C)OCC(C)C` (configuration not stated): the Potency was 7.08 µM (active).

Consider `CN1CCC(OC(=O)c2cccc(F)c2)CC1`, for which the “activity, negative = inhibition” value is -16%.

Regarding `N#CC1=C(N)Oc2c(c(=O)oc3ccccc23)C1c1ccccc1OC(=O)c1cccs1` (configuration not stated), the “activity, negative = inhibition” value was -9.96%. On the same count and under the same terms, the result for `CCN1CCN(c2ccc([N+](=O)[O-])cc2C#N)CC1` reads -50%. On the same count and under the same terms, the result for `CCOC(=O)C(O)(c1ccc(N)c(OC)c1)C(F)(F)F` (configuration not stated) reads -7.69% [at 2.33 µM]. In the case of `CC(Cc1ccccc1)NC=O` (configuration not stated), the activity, negative = inhibition was 2.33% [at 12.7 µM]. On to `O=[N+]([O-])c1cnc2ccc3ccccc3c2c1`, for which the Potency was 50.1 µM (active). With `COC(=O)C1=C(c2ccc(F)cc2F)C[C@@H]2CC[C@H]1N2C(=O)NC1CC1`, the “activity, negative = inhibition” value was 2.71% [at 0.501 µM]. On to `CC(c1ccccc1)(c1ccccc1)c1ccncc1`, for which the “activity, negative = inhibition” value was 19.7%.

On to `CN(C)c1ccc(NC(=O)CN2C3CCCC2CC(NC(=O)c2ccccc2)C3)cc1` (configuration not stated), for which the Potency was 50.1 µM (active). Take `COc1ccc(CNCCc2ccc3c(c2)OCO3)c(OC)c1OC`: the Potency was 8.91 µM (active).

For `Cc1ccc(Cn2nnnc2CN2CCC(n3nnc4ccccc43)CC2)cc1`, the Potency was 50.1 µM (active). Take `O=C(c1cc(-c2ccncc2)nc2ccccc12)N1CCC2(CC1)OCCO2`: the “activity, negative = inhibition” value is -0.255% [at 59 µM]. On to `c1csc(CN2CC3(CCNCC3)C2)n1`, for which the “activity, negative = inhibition” value was -16.9% [at 12.7 µM].

As to `c1cncc(CNC2=NCCC2)c1`, the “activity, negative = inhibition” value was 11.8% [at 59 µM]. Turning to `COc1ccc(NC(=O)N2CCC3(CC2)OCCO3)c(OC)c1`, the “activity, negative = inhibition” value is 18.8%. Consider `C[C@]12CC[C@@H]3c4ccc(O)cc4C[C@@H](CCCCCCCCCS(=O)CCCC(F)(F)C(F)(F)F)C3[C@@H]1CC[C@@H]2O` (some centres not stated), for which the activity, negative = inhibition was 11.8% [at 59 µM].

Regarding `Cn1c(O)c(C=Nc2ccc3c(c2)CCC3)c(=O)n(C)c1=O`, the “activity, negative = inhibition” value is -5.96% [at 59 µM]. Turning to `O=C(Nc1cccc2ccccc12)N1CCC2(CC1)OCCO2`, the Potency is 50.1 µM (active). On to `Cc1cc(C(=O)OCC(=O)Nc2c(F)cccc2F)c(C)n1C1CC1`, for which the “activity, negative = inhibition” value is 2.06%. In the case of `COC(=O)C1=C(c2ccc(F)cc2OCc2ccccc2)C[C@@H]2CC[C@H]1N2C(=O)NCc1ccc2[nH]ccc2c1`, the activity, negative = inhibition is 4.96% [at 0.501 µM]. With `c1ccc2sc(N3CCNCC3)nc2c1`, the “activity, negative = inhibition” value is 9.8%.

For `c1ccc2sc(C3CCCNC3)nc2c1` (configuration not stated), the Potency was 44.7 µM (active). Take `c1cc2c(cc1[C@H]1OC[C@H]3[C@@H]1CO[C@@H]3c1ccc3c(c1)OCO3)OCO2`: the activity, negative = inhibition was 39.6% [at 59 µM]. Turning to `CCOC(=O)C1CN(C)CCC1=O` (configuration not stated), the “activity, negative = inhibition” value was 26.6% [at 2.33 µM]. With `COC(=O)C1=C(c2ccc(-c3ccccc3)c(F)c2)C[C@@H]2CC[C@H]1N2C(=O)NCc1ccc(F)cc1`, the “activity, negative = inhibition” value is 12.5% [at 0.501 µM]. Regarding `COc1ccc(C2N3CC(C)(C)CN23)cc1` (configuration not stated), the activity, negative = inhibition was 12% [at 59 µM]. Turning to `CC(C)N(CC#CCC1(O)c2ccccc2-c2ccccc21)C(C)C`, the “activity, negative = inhibition” value is -6.71% [at 59 µM]. On the same count and under the same terms, as for `CCCCCn1c(=O)c(C(=O)Nc2c(C)n(C)n(-c3ccccc3)c2=O)c(O)c2ccccc21`, the figure is 14% [at 59 µM]. As for `N#CC(C#N)=Cc1cc(O)c(O)c([N+](=O)[O-])c1`, the Potency is 14.1 µM (active) and 15.8 µM (active).

Consider `CCc1nnc(NS(=O)(=O)c2ccc(N=Cc3c(O)n(-c4ccccc4)c(=O)[nH]c3=O)cc2)s1`, for which the “activity, negative = inhibition” value was -36.3%.

As to `O=Cc1cn(Cc2ccc(F)cc2Cl)c2ccccc12`, the “activity, negative = inhibition” value is 41.7% [at 59 µM]. Same read-out and setting: as for `CN(C)CCN(CC1CCCN(Cc2ccccc2F)C1)C(=O)Cc1ccc(F)c(F)c1` (configuration not stated), the figure is 21.8%. On the same count and under the same terms, the result for `COCc1cc(OC(=O)N(C)C)nc(-c2ccc(C)c(Cl)c2)n1` reads 64.1%; that for `O=C(N/N=C/c1c(O)n(C2CC2)c(=S)[nH]c1=O)c1ccccc1Cl`, 21.3%; that for `CCOC(=O)C(O)(c1ccc(N=Cc2ccccc2O)c(C)c1)C(F)(F)F` (configuration not stated), 14.5%. On to `C/C(CCc1c[nH]c2ccccc12)=N\O`, for which the activity, negative = inhibition is 13.7% [at 12.7 µM]. In the case of `Cc1ccsc1C(=O)C1CCCN(Cc2ccc(O)cc2)C1` (configuration not stated), the “activity, negative = inhibition” value was -12%. As for `Cn1c(O)c(C=NCCCC(=O)O)c(=O)n(C)c1=O`, the activity, negative = inhibition result was “inactive”. As for `CC(=O)NC(=O)NC(C)Cc1ccccc1` (configuration not stated), the “activity, negative = inhibition” value is 4.15%. Take `Cc1ccc(N(C)C(=O)Oc2cccc3ccc(C)nc23)cc1`: the “activity, negative = inhibition” value is 31.5%. Take `COC(=O)C(O)(c1ccc(NC(=O)c2ccco2)c(OC)c1)C(F)(F)F` (configuration not stated): the “activity, negative = inhibition” value is -1.81%. For `Cc1nn(-c2ccccc2)c(C)c1NC(=O)COC(=O)Cc1ccccc1`, the “activity, negative = inhibition” value is -0.2%. On to `COC(=O)C1=C(c2ccc(F)cc2OCc2ccccc2)C[C@@H]2CC[C@H]1N2C(=O)NCc1ccc(OC)c(OC)c1`, for which the activity, negative = inhibition was -8.71% [at 0.501 µM].

For the origin of these results see PubChem BioAssay AID504332 (National Center for Advancing Translational Sciences (NCATS), 2011).
